From PubChem BioAssay (NCI)
About 79,000 compounds went through this panel and 15% of them were active in at least one assay; those are over-represented in the sample as a whole. Activity calls are given as the source filed them. Rule as the data show it: active = growth inhibition above about 70%; inactive = the rest.

Experiments:
[1] = NCI Yeast Anticancer Drug Screen. Data for the rad50 strain (AID 155);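 also: 0% = growth of vehicle-only cultures of the same strain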; conditions: S. cerevisiae rad50 strain growth inhibition; at 50.0 µM; stronger effect = higher value
Summary of the method: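 Readout: growth inhibition relative to vehicle-treated cultures. Compound exposure was carried out in a genetically defined yeast strain deficient in DNA damage repair.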

[2] = NCI Yeast Anticancer Drug Screen. Data for the mec2-1 strain (AID 157); conditions: S. cerevisiae mec2-1 strain, at 50.0 µM, stronger effect = higher value
Summary of the method: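 Readout is yeast growth inhibition, normalised to vehicle-treated controls, in the mec2-1 strain exposed to compound.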

[3] = NCI Yeast Anticancer Drug Screen. Data for the sgs1 mgt1 strain (AID 161);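 also: 0% = growth of cultures given vehicle only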; conditions: S. cerevisiae sgs1 mgt1 strain, at 50.0 µM, stronger effect = higher value
Summary of the method: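 This yeast growth screen uses a strain with defined DNA-repair lesions; compound-treated growth is compared with vehicle-treated growth.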

[4] = NCI Yeast Anticancer Drug Screen. Data for the cln2 rad14 strain (AID 165);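 also: 0% = growth equal to vehicle treated cultures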; conditions: S. cerevisiae cln2 rad14 strain, at 50.0 µM, stronger effect = higher value
Summary of the method: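 Relative to vehicle controls, growth inhibition of compound-treated cln2 rad14 yeast was recorded.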

[5] = NCI Yeast Anticancer Drug Screen. Data for the bub3 strain (AID 167); conditions: S. cerevisiae bub3 mutant strain, at 50.0 µM, stronger effect = higher value
Summary of the method: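 Readout: yeast growth inhibition, expressed relative to vehicle-only wells. The test organism is a mutant strain from a panel with lesions in DNA repair or checkpoint genes.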

[6] = NCI Yeast Anticancer Drug Screen. Data for the mlh1 rad18 strain (AID 175); conditions: S. cerevisiae mlh1 rad18 strain growth inhibition; at 50.0 µM; stronger effect = higher value
Summary of the method: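 Test agents were incubated with a yeast strain of defined genotype (DNA damage repair defect). Inhibition of growth was derived by comparison with vehicle-exposed cultures.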

Measured: growth inhibition

O=S(=O)(O)CS(=O)(=O)O
inactive: [1] -21.9% | [2] -2.3% | [3] 8.3% | [4] -26.4% | [5] 4.9% | [6] -1.15%

CC(=O)c1ccccc1
inactive: [1] 1.4% | [2] -12.9% | [3] -16.1% | [4] -5.7% | [5] -18.2% | [6] -23.8%

CSc1nc(-c2ccc([N+](=O)[O-])cc2)oc1/N=C/c1ccc([N+](=O)[O-])cc1
inactive: [1] -8.45% | [2] -9.65% | [3] -14.6% | [4] -29.1% | [5] 3% | [6] 4.35%

CC(C)(C)N1COCC(COc2ccc(Cl)cc2)OC1 (stereo not given)
inactive: [1] -13.3% | [2] -3.5% | [3] 4.95% | [4] 11.4% | [5] -16.1% | [6] 24.8%

CC(C)=CCOc1cc(NC(=S)c2ccsc2C)ccc1Cl
inactive: [1] -40.6% | [2] -24.6% | [3] -34.1% | [4] -22.4% | [5] -19.1% | [6] -36.3%

CC(=O)Nc1cc(C)c(C(=O)OC(=O)c2cc(C)c(NC(C)=O)cc2C)cc1C
inactive: [1] 22.4% | [2] -10.1% | [3] 5.1% | [4] -57.6% | [5] -0.85% | [6] 6.2%

COc1ccc(NC(=O)CC(=O)n2nc(C)c(N=Nc3ccccc3C(=O)O)c2C)cc1
inactive: [1] 8.6% | [2] 10.6% | [3] -6.05% | [4] -42.5% | [5] -1.35% | [6] 15.3%

O=C(Nc1ccc2ccccc2c1)C1CC1
inactive: [1] 0.2% | [2] -13.3% | [3] -9.15% | [4] -68.8% | [5] -33.1% | [6] -6.65%

Cn1c(=S)[nH]c2cc(Cl)c(Cl)cc21
inactive: [1] 17.4% | [2] -3.05% | [3] 0.55% | [4] -21.7% | [5] -14.7% | [6] 20.4%

OC(CBr)c1cc(-c2ccc(Cl)cc2)nc2c(-c3ccccc3)cccc12 (stereo not given)
inactive: [1] -3% | [2] 3.85% | [3] -4.05% | [4] -25.4% | [5] 2.35% | [6] 28.7%

CNc1ncc(-c2nnnn2-c2ccccc2)c(CN(C)C)n1
inactive: [1] -36% | [2] -3.05% | [3] -3.4% | [4] 5.1% | [5] -3.45% | [6] 25.2%

Nc1ccn[nH]1
inactive: [1] 5.1% | [2] -0.05% | [3] 0.8% | [4] -2.25% | [5] 18.1% | [6] 1.35%

N#CC1C(C#N)C2CCC1C1N=NN(c3ccccc3)C21 (stereo not given)
inactive: [1] -16.4% | [2] -12.1% | [3] -10.8% | [4] -19.1% | [5] 17.9% | [6] -28.6%

O=C(CCC(=O)Nc1ccccc1[N+](=O)[O-])CC(=O)c1ccc(Br)cc1
inactive: [1] 4.85% | [2] 7.75% | [3] -2.95% | [4] 9.3% | [5] -13.1% | [6] 6.15%

CC(C)(CCC(C)(C)c1ccccc1)c1ccccc1
inactive: [1] -2.7% | [2] -35.7% | [3] -9.2% | [4] -9.75% | [5] -17.9% | [6] -8.25%

CCCCCCCCCC(=O)N/N=C\c1cccc2ccccc12
inactive: [1] 0.15% | [2] 17.9% | [3] 1.2% | [4] -14.1% | [5] 24.6% | [6] 16.9%

COC1CCC2(C)C3CCC4C(=CCC5C(C)(C)C(OC(C)=O)CCC45C)CC3(C)CCC2C1(C)C (stereo not given)
inactive: [1] 13.1% | [2] -19.4% | [3] -8.35% | [4] -20.8% | [5] 0.1% | [6] 0.2%

COC1OC(CCl)C(Cl)C(OC)C1OC (stereo not given)
inactive: [1] -9.1% | [2] -1.1% | [3] 5.6% | [4] -1.5% | [5] -2.5% | [6] 14.4%

O=c1[nH]nc(-c2ccccc2)n1/N=C/c1c(O)ccc2ccccc12
inactive: [1] 8.15% | [2] 17.9% | [3] 9.15% | [4] 13.3% | [5] 15.4% | [6] 24.6%

CC(C)(CC1(C)NC(=O)NC1=O)OCc1ccccc1 (stereo not given)
inactive: [1] -0.5% | [2] -30.1% | [3] -14.8% | [4] -24.2% | [5] -45.8% | [6] 1.95%

CN1C(=O)CC2(C)c3cc(O)ccc3N(C)C12 (stereo not given)
inactive: [1] 53.6% | [2] 30.1% | [3] 54.5% | [4] 64.3% | [5] 32.6% | [6] -81.7%

N#Cc1c(N)[n+]([O-])c2c([n+]1[O-])CCCC2
inactive: [1] 11.4% | [2] 3.35% | [3] 7% | [4] -43.2% | [5] -14.8% | [6] -3.35%

CCOC(=O)Nc1cc(Cl)c2nnn(C(=O)OCC)c2n1
active: [1] 95.8% | [2] 98.2% | [3] 97.9% | [4] 90.7% | [5] 96.7% | [6] 97.6%

CC(=O)CC(=O)NCCCN1CCCCC1
inactive: [1] -28.7% | [2] -52.1% | [3] -30.4% | [4] -5.1% | [5] -34.4% | [6] -33.4%

C[S+]1Cc2nc3ccccc3n2C1c1c(F)cccc1F (stereo not given)
inactive: [1] 4.65% | [2] -19.2% | [3] -1.75% | [4] 12.8% | [5] -14.7% | [6] 2.35%

ClC(Cl)=C(Cl)C(Cl)(Cl)Cl
inactive: [1] -23.8% | [2] 20.9% | [3] 0.95% | [4] -16.5% | [5] -5.65% | [6] 5.4%

COC(=O)C12CCC(C(=O)OC)(CC1)n1c(=O)n(-c3ccccc3)c(=O)n12
inactive: [1] -4.8% | [2] -5.15% | [3] -7.7% | [4] -16.8% | [5] -1.85% | [6] -7.15%

O=C(O)C1CCc2ccccc2C1 (stereo not given)
inactive: [1] 15.4% | [2] 4.05% | [3] 9.85% | [4] -0.45% | [5] -2.4% | [6] 2.95%

CCN(CC)CCC(=O)O
inactive: [1] -13.4% | [2] -19.4% | [3] -7% | [4] 5.95% | [5] -10.7% | [6] -5.2%

Cc1nc(C)c(N2CCN(CN)CC2)c(=O)[nH]1
inactive: [1] -45.2% | [2] -32.8% | [3] -48% | [4] 30.6% | [5] 14.3% | [6] -72.3%

CN(Nc1c([N+](=O)[O-])cc([N+](=O)[O-])cc1[N+](=O)[O-])c1ccc2ccccc2c1
inactive: [1] 14.2% | [2] 7.3% | [3] 21.4% | [4] 24.2% | [5] 7.2% | [6] 8.35%

CC(C)(C)CC(C)(C)c1cc2c(O)c(c1)Cc1cc(C(C)(C)CC(C)(C)C)cc(c1O)Cc1cc(C(C)(C)CC(C)(C)C)cc(c1O)Cc1cc(C(C)(C)CC(C)(C)C)cc(c1O)Cc1cc(C(C)(C)CC(C)(C)C)cc(c1O)Cc1cc(C(C)(C)CC(C)(C)C)cc(c1O)C2
inactive: [1] 7.4% | [2] 3.05% | [3] 18.4% | [4] 18.9% | [5] 4.95% | [6] 9.55%

CC(=O)NC(C)Cc1ccc(C(=O)O)cc1 (stereo not given)
inactive: [1] 13.9% | [2] -6.25% | [3] -8.5% | [4] -36.4% | [5] -4.5% | [6] 12.6%

O=C1CN(c2ccc(Cl)cc2)C(=O)CN1/N=C/c1ccc(O)c(O)c1
inactive: [1] -37.1% | [2] -10.8% | [3] 4.4% | [4] -16.9% | [5] -7.65% | [6] -4.95%

CC1c2ccccc2-c2ccccc2N1C(=O)c1cccc(C(=O)N2c3ccccc3-c3ccccc3C2C)n1 (stereo not given)
inactive: [1] 26.3% | [2] 11.6% | [3] -6.75% | [4] -1.9% | [5] -2.1% | [6] 18.1%

C/C(=N/O)C1CC(C)([N+](=O)[O-])CCC1(C)O (stereo not given)
inactive: [1] -8.15% | [2] -13.6% | [3] -19.2% | [4] -8.5% | [5] 5.45% | [6] 5.65%

CCC(C#N)(C(=O)OC)/C(C)=C/C(C)C (stereo not given)
inactive: [1] 7.95% | [2] -13.2% | [3] -3.45% | [4] -7.25% | [5] -26.9% | [6] -25.1%

C/C(=C\c1ccc(F)cc1)C(=O)O
inactive: [1] 20.2% | [2] -0.95% | [3] 0% | [4] 11.2% | [5] 14.9% | [6] 13.8%

O=C(NCCCCNCCCNC(=O)OCc1ccccc1)OCc1ccccc1
inactive: [1] 14.7% | [2] -4.2% | [3] -2.65% | [4] -8.55% | [5] -20.4% | [6] -59.8%

Cc1cc2ccccc2c[n+]1CC(=O)CC([O-])(C(F)(F)F)C(F)(F)F
inactive: [1] 2.85% | [2] 3.25% | [3] -5.65% | [4] 4.1% | [5] 16.4% | [6] -14.9%
